PubChem BioAssay (EPA / NIEHS)
Calls of active or inactive are those of the source. How the source made its calls: active means hit-call score of the fitted dose curve at least 0.9, where 1 is the maximum; inactive means score below 0.9.

Tests used:
[1] = read-out: Macrophage colony-stimulating factor (MCSF), CSF1 (gene 1435); test: BSK_hDFCGF_MCSF: BioMAP Diversity Plus: hDFCGF Assay for Macrophage colony-stimulating factor (MCSF) Biomarker Activity (AID 2283060); conditions: primary human foreskin fibroblasts; actives raise or lower the signal
Summary of the method: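 ELISA read-out of M-CSF in human dermal foreskin fibroblast cultures, 24 h after chemical dosing; gain or loss of signal fitted bidirectionally relative to DMSO baseline.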

[2] = BSK_hDFCGF_SRB: Viability Assessment in the BioMAP Diversity Plus: hDFCGF Assay (AID 2283061); conditions: primary human foreskin fibroblasts;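 further: cells exposed to compound for 24 h before the read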
Summary of the method: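 Primary human foreskin fibroblasts; 24 h post-dose; fixed 10% TCA, stained 0.1% SRB, A560 read; total protein as overt cytotoxicity measure; curves fit bidirectionally vs DMSO control.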

[3] = read-out: TIMP metallopeptidase inhibitor 1 (TIMP1), TIMP1 (gene 7076); test: BSK_hDFCGF_TIMP1: BioMAP Diversity Plus: hDFCGF Assay for TIMP metallopeptidase inhibitor 1 (TIMP1) Biomarker Activity (AID 2283062); conditions: primary human foreskin fibroblasts; actives raise or lower the signal
Summary of the method: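 ELISA readout of TIMP-1 from human dermal foreskin fibroblast cultures 24 h post-dosing. Curves were fitted in both directions against DMSO baseline, with SRB total-protein staining in parallel cultures as a cytotoxicity check.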

[4] = read-out: Monokine induced gamma interferon (MIG), CXCL9 (gene 4283); test: BSK_hDFCGF_MIG: BioMAP Diversity Plus: hDFCGF Assay for Monokine induced gamma interferon (MIG) Biomarker Activity (AID 2283063); conditions: primary human foreskin fibroblasts; actives raise or lower the signal
Summary of the method: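 Fibroblasts (human foreskin, primary) dosed, 24 h, MIG by ELISA; fit bidirectional vs DMSO.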

[5] = read-out: Matrix Metallopeptidase 1 (MMP1), MMP1 (gene 4312); test: BSK_hDFCGF_MMP1: BioMAP Diversity Plus: hDFCGF Assay for Matrix Metallopeptidase 1 (MMP1) Biomarker Activity (AID 2283064); conditions: primary human foreskin fibroblasts; actives raise or lower the signal
Summary of the method: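 MMP1 levels quantified by ELISA 24 h after dosing human dermal fibroblast cultures, with parallel SRB total-protein staining for overt cytotoxicity. Data fitted in both directions against DMSO baseline.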

[6] = read-out: Vascular cell adhesion molecule 1 (VCAM1), VCAM1 (gene 7412); test: BSK_hDFCGF_VCAM1: BioMAP Diversity Plus: hDFCGF Assay for Vascular cell adhesion molecule 1 (VCAM1) Biomarker Activity (AID 2283065); conditions: primary human foreskin fibroblasts; actives raise or lower the signal;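 on AC50: VCAM-1 protein level quantified by ELISA after 24 h chemical exposure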
Summary of the method: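 ELISA read-out of VCAM-1 on human skin fibroblasts, 24 h post-dose; gain or loss of signal fitted bidirectionally against DMSO baseline.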

[7] = read-out: Interferon-gamma inducible Protein 10 (IP10), CXCL10 (gene 3627); test: BSK_KF3CT_IP10: BioMAP Diversity Plus: KF3CT Assay for Interferon-gamma inducible Protein 10 (IP10) Biomarker Activity (AID 2283068); conditions: primary human keratinocytes with fibroblasts; actives raise or lower the signal
Summary of the method: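 Signal is secreted/surface IP-10 by ELISA in a human primary skin co-culture of keratinocytes and foreskin fibroblasts, taken 24 h post-dosing; DMSO served as negative control.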

[8] = BSK_KF3CT_SRB: Viability Assessment in the BioMAP Diversity Plus: KF3CT Assay (AID 2283069); conditions: primary human keratinocytes with fibroblasts;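 further: read 24 h after compound addition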
Summary of the method: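 Cytotoxicity was gauged by SRB staining (0.1% SRB, 10% TCA fixation, 560 nm) of parallel cultures at 24 h. The cells were primary human skin keratinocytes co-cultured with fibroblasts, and activity was fitted in both directions against DMSO.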

[9] = read-out: Interleukin-1 alpha (IL1a), IL1A (gene 3552); test: BSK_KF3CT_IL1a: BioMAP Diversity Plus: KF3CT Assay for Interleukin-1 alpha (IL1a) Biomarker Activity (AID 2283070); conditions: primary human keratinocytes with fibroblasts; actives raise or lower the signal
Summary of the method: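 IL-1a was detected by ELISA 24 h after chemical treatment of a co-culture of human skin keratinocytes and foreskin fibroblasts. Gain or loss of signal was fitted against the DMSO baseline.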

[10] = read-out: TIMP metallopeptidase inhibitor 2 (TIMP2), TIMP2 (gene 7077); test: BSK_KF3CT_TIMP2: BioMAP Diversity Plus: KF3CT Assay for TIMP metallopeptidase inhibitor 2 (TIMP2) Biomarker Activity (AID 2283071); conditions: primary human keratinocytes with fibroblasts; actives raise or lower the signal
Summary of the method: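 TIMP-2 measured by ELISA at 24 h in human keratinocyte/fibroblast primary co-cultures exposed to chemicals. Both increases and decreases were fitted against DMSO. Parallel cultures were stained with SRB for total protein as an overt-cytotoxicity check.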

[11] = read-out: Transforming growth factor beta 1 (TGFb1), TGFB1 (gene 7040); test: BSK_KF3CT_TGFb1: BioMAP Diversity Plus: KF3CT Assay for Transforming growth factor beta 1 (TGFb1) Biomarker Activity (AID 2283072); conditions: primary human keratinocytes with fibroblasts; actives raise or lower the signal
Summary of the method: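 ELISA quantifies TGF-b1 at 24 h post-dose in a primary human skin co-culture of keratinocytes and fibroblasts, with gain or loss judged against DMSO. Parallel SRB total-protein staining flags overt cytotoxicity.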

[12] = read-out: C-C motif chemokine 2 (Homo sapiens) (UniProt P13500); test: BSK_KF3CT_MCP1: BioMAP Diversity Plus: KF3CT Assay for Monocyte Chemoattractant Protein 1 (MCP1/CCL2) Biomarker Activity (AID 2283073); conditions: primary human keratinocytes with fibroblasts; actives raise or lower the signal
Summary of the method: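 KF3CT skin co-culture (keratinocytes/foreskin fibroblasts), 24 h post-dose; MCP-1 by ELISA; gain/loss of signal fit bidirectionally vs DMSO baseline.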

[13] = read-out: Matrix Metallopeptidase 9 (MMP9), MMP9 (gene 4318); test: BSK_KF3CT_MMP9: BioMAP Diversity Plus: KF3CT Assay for Matrix Metallopeptidase 9 (MMP9) Biomarker Activity (AID 2283074); conditions: primary human keratinocytes with fibroblasts; actives raise or lower the signal;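 on AC50: MMP9 protein level quantified by ELISA in the co-culture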
Summary of the method: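 MMP-9 quantified by ELISA after 24 h chemical treatment of primary human skin keratinocyte/fibroblast co-cultures; gain or loss fitted against DMSO, with parallel SRB staining (0.1% SRB, 560 nm) for overt cytotoxicity.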

[14] = read-out: urokinase plasminogen activator (uPA), PLAU (gene 5328); test: BSK_KF3CT_uPA: BioMAP Diversity Plus: KF3CT Assay for urokinase plasminogen activator (uPA) Biomarker Activity (AID 2283075); conditions: primary human keratinocytes with fibroblasts; actives raise or lower the signal
Summary of the method: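 ELISA read-out of uPA 24 h after dosing human skin keratinocytes co-cultured with foreskin fibroblasts. Signal change fitted both ways relative to DMSO; sulforhodamine B on parallel cultures marks overt cytotoxicity.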

CD40, CD40 (gene 958) = test: BSK_LPS_CD40: BioMAP Diversity Plus: LPS Assay for CD40 Biomarker Activity (AID 2283076); conditions: primary human HUVEC with PBMC; actives raise or lower the signal
Summary of the method: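 ELISA readout of CD40 in HUVEC/PBMC co-culture (BSK_LPS system), 24 h post-dosing; bidirectional curve fit, DMSO baseline; parallel SRB total-protein staining for cytotoxicity.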

[15] = read-out: E-selectin (Homo sapiens) (UniProt P16581); test: BSK_LPS_Eselectin: BioMAP Diversity Plus: LPS Assay for Eselectin Biomarker Activity (AID 2283077); conditions: primary human HUVEC with PBMC; actives raise or lower the signal
Summary of the method: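 ELISA readout of E-selectin, 24 h post-dose, HUVEC + PBMC co-culture (LPS system). Gain or loss of signal vs DMSO baseline, bidirectional fit.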

[16] = read-out: Interleukin-8 (IL8), CXCL8 (gene 3576); test: BSK_LPS_IL8: BioMAP Diversity Plus: LPS Assay for Interleukin-8 (IL8) Biomarker Activity (AID 2283078); conditions: primary human HUVEC with PBMC; actives raise or lower the signal
Summary of the method: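 HUVEC + PBMC co-culture, LPS-activated; test chemicals dosed, IL-8 read by ELISA at 24 h. Bidirectional curve fit vs DMSO baseline (gain or loss of signal).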

[17] = read-out: Plasminogen activator inhibitor-1 (PAI1), SERPINE1 (gene 5054); test: BSK_hDFCGF_PAI1: BioMAP Diversity Plus: hDFCGF Assay for Plasminogen activator inhibitor-1 (PAI1) Biomarker Activity (AID 2283066); conditions: primary human foreskin fibroblasts; actives raise or lower the signal
Summary of the method: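 PAI-1 levels in human dermal foreskin fibroblasts were quantified by ELISA 24 h after dosing, with gain or loss analysed against DMSO. Overt cytotoxicity was checked by sulforhodamine B total-protein staining in parallel cultures.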

[18] = read-out: Intercellular Adhesion Molecule 1 (ICAM1), ICAM1 (gene 3383); test: BSK_KF3CT_ICAM1: BioMAP Diversity Plus: KF3CT Assay for Intercellular Adhesion Molecule 1 (ICAM1) Biomarker Activity (AID 2283067); conditions: primary human keratinocytes with fibroblasts; actives raise or lower the signal
Summary of the method: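 ELISA readout of ICAM-1; KF3CT human skin co-culture (keratinocytes + foreskin fibroblasts), 24 h post-dose; gain/loss fit vs DMSO baseline.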

Measured: AC50

Sequence of E-selectin (Homo sapiens) (P16581 whole entry, looked up): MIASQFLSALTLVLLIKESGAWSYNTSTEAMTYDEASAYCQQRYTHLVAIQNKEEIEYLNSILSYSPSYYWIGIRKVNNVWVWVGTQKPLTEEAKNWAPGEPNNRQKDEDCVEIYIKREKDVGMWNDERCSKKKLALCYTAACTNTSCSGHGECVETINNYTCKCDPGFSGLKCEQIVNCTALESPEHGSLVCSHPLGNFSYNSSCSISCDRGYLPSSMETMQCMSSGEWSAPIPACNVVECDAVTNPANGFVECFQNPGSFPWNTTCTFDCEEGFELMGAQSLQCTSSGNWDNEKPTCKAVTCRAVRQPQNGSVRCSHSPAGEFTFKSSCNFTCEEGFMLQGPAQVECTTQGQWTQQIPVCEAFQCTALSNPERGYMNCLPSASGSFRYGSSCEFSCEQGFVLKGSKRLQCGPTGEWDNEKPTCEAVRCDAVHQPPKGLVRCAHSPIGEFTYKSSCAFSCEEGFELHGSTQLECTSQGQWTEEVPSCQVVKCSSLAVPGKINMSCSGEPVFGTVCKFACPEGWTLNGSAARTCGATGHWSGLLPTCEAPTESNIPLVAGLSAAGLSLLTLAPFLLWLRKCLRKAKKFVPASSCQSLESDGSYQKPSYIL

O=c1ssc(Cl)c1Cl
active: [1] 3.29 µM | [2] 2.71 µM | [3] 2.65 µM | [4] 5.86 µM | [5] 4.13 µM | [6] 4 µM | [7] 7.06 µM | [8] 2.83 µM | [9] 3.02 µM | [10] 2.71 µM | [11] 20 µM | [12] 2.98 µM | [13] 5.92 µM | [14] 5.59 µM | CD40, CD40 (gene 958) 3.38 µM | [15] 6.46 µM | [16] 7.38 µM

c1ccc2c(c1)sc1ccccc12
not listed: [7] | [13] | [15] | [18]
inactive: all other assays above

Cc1ccc(N)cc1N
not listed: [7] | [15]
inactive: all other assays above

O=P1(N(CCCl)CCCl)NCCCO1 (stereo unspecified)
not listed: [7] | [15]
inactive: all other assays above
